RXFP1 agonist = qHTS Assay for Agonists of the Relaxin Receptor RXFP1; Relaxin receptor 1 (Homo sapiens), Q9HBX9; HEK293T-RXFP1 cAMP TR-FRET, 30 min; response scale: percent of porcine relaxin response, buffer zero; Potency, µM (series often up to 57.5 µM), for the others: at the top dose activation, usual class: activators; 370,000 tested, 0.3% active; also: potency is read from the fitted curve at half-maximal effect; % is scaled to controls: 0 for no effect and ±100 for the full control effect; nearly all actives have a fitted effect of over 60% in size
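HEK293 cells stably expressing RXFP1, treated 30 min at 37C with compounds plus PDE4 inhibitor Ro 20174; cAMP measured by HTRF TR-FRET. Normalized to buffer and 29 nM porcine relaxin; EC50 by Hill fit.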
GALK inh = qHTS Assay for Inhibitors of Human Galactokinase (GALK) | Purified GALK, Kinase-Glo residual ATP luminescence | Potency, µM (doses to about 57.5 µM), without a hit: at the highest dose activity change, negative = inhibition, actives largely listed as inhibitors | 270,000 tested, 0.007% active | AID 1868, 2009; also: potency is read from the fitted curve at half-maximal effect; % is scaled to controls: 0 for no effect and ±100 for the full control effect
Target sequence (P51570 whole entry, looked up): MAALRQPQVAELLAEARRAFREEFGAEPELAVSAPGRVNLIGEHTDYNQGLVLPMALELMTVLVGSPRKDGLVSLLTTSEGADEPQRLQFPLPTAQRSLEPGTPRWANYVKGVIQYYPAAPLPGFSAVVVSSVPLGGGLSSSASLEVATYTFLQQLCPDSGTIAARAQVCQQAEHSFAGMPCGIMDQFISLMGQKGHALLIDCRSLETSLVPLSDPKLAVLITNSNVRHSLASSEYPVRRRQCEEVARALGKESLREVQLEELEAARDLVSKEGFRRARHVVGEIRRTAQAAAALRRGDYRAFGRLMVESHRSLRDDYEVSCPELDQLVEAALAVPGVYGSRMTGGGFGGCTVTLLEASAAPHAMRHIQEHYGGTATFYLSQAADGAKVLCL
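The enzyme phosphorylates galactose (100 uM) using ATP (35 uM); inhibition is detected as higher residual ATP, quantified by bioluminescence after 1 h reaction at room temperature, pH 8.0.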
miR-21 reporter = qHTS Assay for Modulators of miRNAs and/orActivators of miR-21 | 340,000 tested, under 10 active | AID 2288, 2010 | HeLa miR-21 FLuc reporter, luciferase, 48 h | Potency, µM (top dose mostly 38.3 µM), for the others: at the highest dose activity change, positive = activation, actives largely listed as activators;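 also: % of control where 0% means no effect; miR-21 action dims this reporter so a rising signal means less miR-21 action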
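HeLa cells stably expressing CMV-driven firefly luciferase with a downstream miR-21 binding sequence, endogenously expressing miR-21, were treated with titrations (up to about 40uM final) for 48 hours at 37 degree Celsius. Luciferase luminescence was read after lysis.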
RXFP1 antag = qHTS Assay for Antagonists of the Relaxin Receptor RXFP1 | activity change, negative = inhibition, % at 57.5 µM | Relaxin receptor 1 (Homo sapiens), Q9HBX9 | HEK293-RXFP1, relaxin-stimulated cAMP HTRF, 30 min; hits give low values | 350,000 tested, 0.59% active | AID 1259400, 2018;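 active = activity change of -60% or lower, but not beyond a set lower limit; inconclusive = change between -60% and -40%, or beyond the set limit; inactive = change above -40%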; also: % is scaled to controls: 0 for no effect and ±100 for the full control effect
PKM2 act = qHTS Assay for Activators of Human Muscle isoform 2 Pyruvate Kinase; Pyruvate kinase PKM (Homo sapiens), P14618; purified PKM2, Kinase-Glo ATP luminescence, activation; response scale: 0% is enzyme alone, no compound; Potency, µM (series often up to 57.5 µM), for the others: at the highest dose activation, most hits filed as activators; 260,000 tested, 0.34% active; also: potency is read from the fitted curve at half-maximal effect; % is scaled to controls: 0 for no effect and ±100 for the full control effect; nearly all actives have a fitted effect of over 55% in size
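Kinase-Glo luminescence reports ATP generated from ADP (0.1 mM) and PEP (0.5 mM) by purified hPK-M2 after 1 h at room temperature, pH 7.2 imidazole buffer; intermediate enzyme activity allows detecting inhibitors and activators.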
KinaseGlo FLuc = Counterscreen for Luciferase (Kinase-Glo TM) Inhibition | 200,000 tested, 0.28% active | Potency, µM (series often up to 38.3 µM), without a hit: top-dose activity change, negative = inhibition, most hits filed as inhibitors | Kinase-Glo luciferase, ATP luminescence, 8 min | Luciferin 4-monooxygenase (Photuris pensylvanica), Q27757 | AID 1379, 2008; also: potency is read from the fitted curve at half-maximal effect; % is scaled to controls: 0 for no effect and ±100 for the full control effect; nearly all actives have a fitted effect of over 60% in size
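Kinase-Glo luciferase light output from ATP and luciferin was measured with 10 uM ATP, within the enzyme's linear range. Buffer: 50 mM imidazole pH 7.2, 50 mM KCl, 7 mM MgCl2, 0.01% Tween 20, 0.05% BSA; luminescence read after 8 min at ambient temperature.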
* hit, by the source's call; ? = inconclusive; . = not tested or not shown; [ ] = remark or other dose. Compounds with a hit are over-represented: about 0.92% of the library has one in this group of screens. Unless noted, calls follow the shape of the dose curve; as a rule, active = well fitted curve in the direction sought with a large enough effect; inconclusive = small, poorly fitted or top-dose-only effect, or another doubt; inactive = no such curve, though single readings can be large; an effect the other way counts as inactive or inconclusive.

SMILES	RXFP1 agonist	GALK inh	miR-21 reporter	RXFP1 antag	PKM2 act	KinaseGlo FLuc
Cc1cc(Cc2cc(C)cc(C(C)(C)C)c2O)c(O)c(Cc2cc(C)cc(C(C)(C)C)c2O)c1	.	.	.	.	.	-2%[7.66 µM]
O=S(=O)(Nc1c(S(=O)(=O)c2ccccc2)c2nc3ccccc3nc2n1C1CCCCC1)c1ccccc1	5%	-5%	7%	-72*	6%	1%
N#Cc1c(N)n(CCNC(=O)c2ccc(Cl)cc2)c2nc3ccccc3nc12	5%	3%	-3%	-3	28µM*	-2%
CC(=O)NCCNc1nc2c(S(=O)(=O)c3ccc(C)c(C)c3)nnn2c2ccc(Cl)cc12	5%	.	6%	-27	.	.
CCOC(=O)CCN1CCN(C(=O)c2ccc(-n3c(=O)c(=O)[nH]c4ccccc43)cc2)CC1	.	.	.	.	.	2%
Cc1ccc(O)c(Cc2cc(C)cc(Cc3cc(C)ccc3O)c2O)c1	.	.	.	5	.	.
COc1cc(C(=O)NCC2CCCN2S(=O)(=O)c2cccs2)cc(OC)c1OC (stereo not drawn)	1%	.	.	-82*	.	.
CCn1c(CNc2cccc(C(F)(F)F)c2)n[nH]c1=S	-1%	5%	1%	-110*	-5%	-1%
CCOc1cc(/C=C(\C#N)C(N)=O)ccc1OS(=O)(=O)c1ccccc1	0%	-3%	-9%	-3	14µM*	-2%
N=C(N)SCc1cccc(-c2nc3ccccc3c(=O)o2)c1	.	.	.	.	.	-3%[7.66 µM]
COc1cccc(/C=N/Nc2nn3cnnc3c3ccccc23)c1	0%	4%	-1%	10	-49%	3.5µM*
N#Cc1c(-c2ccco2)nc(SCc2ccc(F)cc2)[nH]c1=O	25µM*	-12%	1%	25	1%	0%
COc1cc(C(=O)N=c2sc3c(C)ccc(OC)c3n2C)cc(OC)c1OC	?	4%	-7%	4	-1%	.
CN1C(=O)c2ccccc2Sc2ccc(NC(=O)c3ccccc3F)cc21	-1%	.	29%	-9	.	.
O=C(CCCCCn1c(=S)[nH]c2ccccc2c1=O)NCc1ccc2c(c1)OCO2	-4%	1%	-8%	-62*	-2%	3%
O=C(c1cccc([N+](=O)[O-])c1)N1CCCN(C(=O)c2cccc([N+](=O)[O-])c2)CC1	?	2%	2%	22	-13%	4%
CCOc1ccc(NC(=O)CSc2ncc3c(n2)-c2ccccc2N(Cc2ccccc2C)S3(=O)=O)cc1	?	.	4%	6	.	.
CCC(=O)c1ccc(OC(=O)Cc2ccc(OC)cc2)cc1	-1%	-2%	-4%	-113*	1%[11.5 µM]	.
C[C@@H]1CC(=O)NN=C1c1ccc(NN=C(C#N)C#N)cc1	.	.	.	-14	.	.
CC1=C(C(=O)Nc2ccccc2)C(c2ccncc2)n2nc(SCc3ccccc3)nc2N1 (stereo not drawn)	5%	.	6%	.	.	.
Nc1ncnc2c1ncn2Cc1c(F)cccc1Cl	.	.	.	-6	.	.
CNS(=O)(=O)c1ccc2c(c1)oc(=O)c1cc(S(=O)(=O)NC)ccc12	0%	1%	4%	4	1.6µM*	-1%
O=C(NNC(=O)c1cc(-c2cccnc2)nc2ccccc12)Nc1ccc(Cl)cc1	0%	9%	8%	-73*	.	0%
COc1ccc(-n2c(SCC(=O)Nc3ccc(Br)cc3)nc(O)cc2=O)cc1	0%	-1%	9%	-66*	-3%	.
CC(=O)c1c(C)[nH]c(C(=O)Nc2ccc(C)c(S(=O)(=O)Nc3ccc(C)cc3C)c2)c1C	0%	1%	24%	-12	18µM*	.
SMILES	RXFP1 agonist	GALK inh	miR-21 reporter	RXFP1 antag	PKM2 act	KinaseGlo FLuc
C=C(C)[C@H]1CC=C(CO)CC1	.	.	.	.	.	1%[39.9 µM]
CCOCCCNC(=O)c1ccc(-n2c(=S)[nH]c3ccccc3c2=O)cc1	-1%	0%	0%	-90*	-5%	2%
Cc1cc(C2=NNC(=NC3CCCCC3)SC2)c(C)n1-c1c(C)n(C)n(-c2ccccc2)c1=O	1%	1%	-6%	-8	-3%	-8%
Cn1c(CCNC(=O)c2ccco2)nc2cc(NS(=O)(=O)c3ccccc3)ccc21	1%	-2%	5%	-5	3.2µM*	2%
Cc1ccc2nc(N(CCCN(C)C)C(=O)c3ccc(S(=O)(=O)N4CCc5ccccc5C4)cc3)sc2c1	0%	0%	24%	-65*	5%	.
O=C(CS(=O)(=O)c1ccccc1)c1cc2ccccc2oc1=O	0%	-14%	-11%	-29	5%	.
Cc1nnc(SCc2nc3scc(-c4ccccc4)c3c(=O)[nH]2)s1	3%	.	-3%	4	28µM*	.
COc1ccc(O)c(/C=N/NC(=S)NCCc2ccccc2)c1	8%	4%	28%	?	1%	.
Cc1[nH]c2ccccc2c1SCCNC(=O)c1ccc(Br)o1	-2%	-1%	7%	-82*	-12%	1%
O=c1[nH]c(/C=C/c2ccc(Br)cc2)nc2ccccc12	?	0%	-64%	3	.	.
CCS(=O)(=O)Nc1ccc(C2=NN(C(=O)c3ccco3)C(c3ccco3)C2)cc1 (stereo not drawn)	0%	.	.	-24	.	.
COc1cccc(CNC(=O)CCCn2c(=S)[nH]c3cc4c(cc3c2=O)OCO4)c1	21%	-4%	0%	-71*	.	.
O=C(C=C=Nc1ccccc1)C(=O)N=C=Cc1ccccc1	-2%	.	?	-61*	2%	.
Cc1cc(NC(=O)CSc2ccc3nnc(-c4ccc(F)cc4)n3n2)no1	11%	-3%	-1%	4	5%	-2%
CC(=O)c1ccc(NC(=O)CSc2ccc(-c3ccc(-n4cccn4)cc3)nn2)cc1	0%	.	.	17	.	.
COc1ccc2nc(C)cc(SCC(=O)N/N=C/c3ccc(O)c(O)c3)c2c1	-1%	2%	-9%	-1	25µM*	1%
CC(C)OC(=O)c1ccc(NCc2cc(O)ccc2O)cc1	.	.	.	-63*	.	.
CCn1nnnc1-c1ccc(OC)c(S(=O)(=O)Nc2ccc(C)c(C)c2)c1	0%	1%	-11%	2	16µM*	-1%
